PubChem BioAssay AID778 (Sanford-Burnham Center for Chemical Genomics, 2007)
In all, about 96,000 compounds went through this assay and about 20,000 (21%) were called active. Not all results are given here. Values without a mark were called inactive.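 How the source made its calls: active means CYP2C19 inhibition above a set limit at 5 µM in the primary screen (cut at about 50% in these data); inactive means the rest.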

What follows are compounds tested against Cytochrome P450 2C19 (Homo sapiens) (UniProt P33261) (assay: blockers of cytochrome P450 2C19 activity – biochemical, luminescence, ADME assay, primary screen (AID 778;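 further: plate controls were negative control wells for no effect and 2.5 mM tranylcypromine positive control for full effect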)). Conditions: CYP2C19 Supersomes, luciferin-H EGE luminescence, 30 min; at 5 µM; stronger effect = higher value.
Chain of Cytochrome P450 2C19 (Homo sapiens) (P33261 whole entry, looked up): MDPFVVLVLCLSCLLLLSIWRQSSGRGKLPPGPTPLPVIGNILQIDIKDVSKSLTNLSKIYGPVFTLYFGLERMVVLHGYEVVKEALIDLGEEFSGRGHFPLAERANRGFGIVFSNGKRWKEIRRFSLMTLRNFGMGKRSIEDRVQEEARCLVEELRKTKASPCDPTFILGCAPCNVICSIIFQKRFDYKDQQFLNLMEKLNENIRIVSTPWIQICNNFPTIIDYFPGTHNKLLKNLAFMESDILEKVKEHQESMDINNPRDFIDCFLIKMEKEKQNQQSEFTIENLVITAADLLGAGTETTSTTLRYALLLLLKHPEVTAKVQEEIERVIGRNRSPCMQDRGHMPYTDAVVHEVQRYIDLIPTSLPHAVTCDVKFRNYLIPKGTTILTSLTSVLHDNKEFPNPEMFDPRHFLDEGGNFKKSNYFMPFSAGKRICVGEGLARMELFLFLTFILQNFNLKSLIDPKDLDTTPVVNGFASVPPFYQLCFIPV

Row | Structure (SMILES) | inhibition
1 | COc1nc(N=C(N)N)nc2c(C)cccc12 | -8.7%
2 | CCOC(=O)c1sc(N(Cc2ccccc2)C(=O)CN2C(=O)CN(C)C2=O)nc1C | 14.5%
3 | Cc1nc(-c2ccc(NC(=O)c3cccs3)cc2)cs1 | 12.8%
4 | COc1cc2[nH]c(=S)n(CCN3CCCCC3C)c(=O)c2cc1OC (configuration not stated) | -5.5%
5 | CCCS(=O)(=O)N1CCC(C(=O)NCCCN(C)Cc2ccccc2)CC1 | 6.8%
6 | CCCCNc1nc2ccccc2nc1NS(=O)(=O)c1cccs1 | 2.4%
7 | CCOc1ccc(C(CCc2ccccc2)NC(=O)c2ccc(OC)c(OC)c2)cc1OCC (configuration not stated) | 56.7% (active)
8 | c1ccc(CC2CCN(c3nc4ccccc4n4cnnc34)CC2)cc1 | -7.7%
9 | Cc1nn(CC(=O)Nc2nc3ccccc3s2)c(C)c1[N+](=O)[O-] | 52.2% (active)
10 | C=CCNC(=O)CCCC(=O)NCC=C | 0.1%
11 | Cc1ccc(NC(=O)C2CC(c3ccc(F)cc3)=NO2)cc1 (configuration not stated) | 28.2%
12 | CCOC(=O)NNC(=O)c1ccc(Cl)cc1 | 6.6%
13 | Cc1nnc(SCc2cc(=O)[nH]c(N3CCN(Cc4ccccc4)CC3)n2)s1 | 50.4% (active)
14 | Cc1ccc(S(=O)(=O)Nc2ccccc2CNc2c(C)n(C)n(-c3ccccc3)c2=O)cc1 | 95.6% (active)
15 | Cc1nonc1OCCn1nnnc1N | 4%
16 | Cc1ccc(NC(=O)Nc2ccc3oc(C)nc3c2)cc1 | 3%
17 | Cc1ccc(NC(=O)N2CCC(C(=O)NCc3ccc(F)cc3)CC2)cc1 | 4.7%
18 | N=c1c2c(-c3ccccc3)c(-c3ccccc3)oc2ncn1Cc1ccco1 | 19.1%
19 | O=C(OC(C(=O)NC1CCCC1)c1ccc(F)cc1)c1ccno1 (configuration not stated) | 8.1%
20 | CC(C)c1nc(-c2ccccn2)no1 | -3.1%
21 | Cc1ccc(S(=O)(=O)N2CCC(C(=O)N[C@@H](C)C(=O)NCCc3ccccc3)CC2)cc1 | 10.5%
22 | COCc1cc(C)nc2sc(C(=O)NC3CCCCC3)c(N)c12 | -2.5%
23 | CSc1nc(O)c(Cc2ccccc2)c(=O)[nH]1 | 26.1%
24 | c1ccc(-c2cn3c(n2)CCc2ccc4cccnc4c2-3)cc1 | 15.9%
25 | COCc1cc(C(C)=O)ccc1OC | 6.2%
26 | Cn1nc(C(F)(F)F)c2cc(NC(=O)OCC(C)(C)C)sc21 | 34.6%
27 | CC1(C)Cc2c(C#N)c(SCc3nc4ccccc4[nH]3)nc(N3CCOCC3)c2CO1 | 80.5% (active)
